Compound activity from PubChem.
Most compounds without a hit are left out; they make up all but 9.3% or so of the library.
HCMV inh: qHTS Assay for inhibitors of the human cytomegalovirus (HCMV); HFF cells, HCMV-luciferase reporter, 72 h; stronger effect = lower value; activity change, negative = inhibition, % at 57.5 µM; hit rate 4.5% among 410,000; AID 1259415, 2018; in the data active means activity change below about -60%; inconclusive means no clear call, values can overlap the other calls; inactive means above about -39%
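Screen run at 2 compound doses on HFFs infected with reporter HCMV, MOI 1 PFU/cell. Luciferase activity from cell lysates at 72 h post infection gave inhibition relative to buffer-only and Salinomycin wells.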
FMDV inh: High Throughput Screening for Foot and Mouth Disease Virus Antivirals. FMDV antiviral cell-based qHTS. Potency, µM (series often up to 57.9 µM), usual class: inhibitors. hit rate 1.2% among 410,000. AID 1159524, 2015; calls by dose curve; tested in HEK293T cells; further: read-out not given here; nearly all actives have a fitted effect of over 45% in size
Vaccinia Venus: qHTS for Stage-Specific Inhibitors of Vaccinia Orthopoxvirus: Venus Reporter Primary qHTS; AID 720580, 2013; Vaccinia virus Venus reporter expression, fluorescence; Potency, µM (top dose mostly 36.5 µM), most hits filed as inhibitors; hit rate 0.46% among 330,000; calls by dose curve; tested in A549 cells; further: nearly all actives have a fitted effect of over 30% in size
Sm TGR inh: qHTS Assay for the Inhibitors of Schistosoma Mansoni Peroxiredoxins; Potency, µM (titrated, usually from 114 µM), most hits filed as inhibitors; Schistosoma mansoni thioredoxin glutathione reductase (TGR), Q962Y6; AID 485364, 2010; hit rate 3% among 360,000; purified TGR, DTNB reduction, TNB absorbance 405 nm; further: nearly all actives have a fitted effect of over 60% in size
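Kinetic colorimetric format: TGR-catalysed, NADPH-driven DTNB reduction monitored via TNB absorbance. Enzyme dispensed at 20 nM; compound exposure 15 min at room temperature before reaction start.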
Vaccinia mCherry: qHTS for Stage-Specific Inhibitors of Vaccinia Orthopoxvirus: mCherry Reporter Primary qHTS | Vaccinia virus mCherry reporter infection, fluorescence | Potency, µM (titrated, usually from 36.5 µM), actives largely listed as inhibitors | hit rate 0.63% among 310,000 | AID 720579, 2013; calls by dose curve; tested in A549 cells; further: nearly all actives have a fitted effect of over 35% in size
HCV inhibitor: qHTS Assay for Inhibitors of Hepatitis C Virus (HCV); Huh7.5.1 HCVcc-Cre infection, luciferase reporter, 44 h; Potency, µM (titrated, usually from 41.8 µM), usual class: inhibitors; hit rate 3.4% among 340,000
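Cells seeded at 1,000/well and cultured 4 h, then compounds added followed by HCVcc-Cre virus (~0.5 moi). After 44 h further culture, luciferase substrate was added, plates held 15 min at room temperature, and luminescence read for 15 sec.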
Hits are given with their value; . = inactive; ? = inconclusive; / = no result given; + = active, no number; [ ] = remark or other dose. Unless noted, the call rests on the fitted dose curve; in most records, active means well fitted curve in the direction sought with a large enough effect; inconclusive means small, poorly fitted or top-dose-only effect, or another doubt; inactive means no such curve, though single readings can be large; an effect the other way counts as inactive or inconclusive.

SMILES	HCMV inh	FMDV inh	Vaccinia Venus	Sm TGR inh	Vaccinia mCherry	HCV inhibitor
COC(=O)c1cc2n(n1)CCN(Cc1ccccc1F)C2=O	.	.	.	.	.	.
CC1=C(CCN2CCN(C3CCCC3)C(CCO)C2)C(C)(C)CCC1 (centres undefined)	.	.	.	.	.	?
Cc1cc(Br)cn2c(Cc3cccc(F)c3)c(C3CCCCC3)nc12	.	.	.	/	.	/
COc1ccc(CCNS(=O)(=O)c2ccc3c(c2)CC(C)N3C(=O)C2CCC2)cc1OC (centres undefined)	.	.	.	.	.	/
O=S(=O)(c1ccc(C2CCCCC2)cc1)N1CCOCC1	?	?	.	.	.	.
Cc1cc(Nc2cccc([N+](=O)[O-])c2)c2ccccc2n1	.	?	?	/	?	.
Cc1ccc(NC(=O)/C=C\C(=O)N(c2ccc(C(C)C)cc2)C(C(=O)NCc2ccco2)c2ccc(F)cc2)cc1 (centres undefined)	-81.8	.	?	.	?	/
COC(C[C@@H](O)CC(=O)[C@@H](C)OCc1ccccc1)OC	.	.	.	.	.	.
CC(C)c1ccc(CN2C(=O)C(n3ccc4ccccc43)c3cc(Cl)ccc32)cc1 (centres undefined)	-76	/	/	/	/	/
CC(=O)Nc1ccc(NC(=O)c2cc(-c3ccc(C)c(C)c3O)n[nH]2)cc1	.	.	/	.	/	.
COC(=O)c1ccc(CCc2cc(O)c(Br)cc2O)cc1	.	.	.	/	.	?
CN(C)C(CNC(=O)c1ccc2c(=O)n(-c3ccccc3F)c(=S)[nH]c2c1)Cc1ccccc1 (centres undefined)	.	.	.	?	.	2.2µM
COc1ccc(NC(=O)CCCOc2ccc(C)cc2)cc1S(=O)(=O)N1CCCCC1	.	?	.	/	.	/
COC1(OC)N=C(N)C2(C#N)C(c3cccc(Oc4ccccc4)c3)C12C#N (centres undefined)	.	.	.	.	/	.
Cn1c2ccccc2c2cc(/C=N/NC(=O)c3cc(O)ccc3O)ccc21	.	20µM	?	?	.	10µM
CC1CCCCN1CCCNC(=O)c1cc(Sc2ccc(Cl)cc2)nc2ccccc12 (centres undefined)	.	.	.	.	.	/
O=C(OCc1ccccc1)c1ccc(NCc2cc(O)ccc2O)cc1	-87	10µM	?	/	10µM	5µM
COc1cccc(-c2nc(CS(=O)(=O)CC(=O)NCCC(C)C)c(C)o2)c1	.	.	.	44.7µM	.	?
O=C(OCc1ccccc1Cl)c1cc([N+](=O)[O-])ccc1N1CCOCC1	.	?	/	/	/	?
CCCNC(=O)c1c(N)n(Cc2ccc3c(c2)OCO3)c2nc3ccccc3nc12	/	.	/	.	/	.
O=S(=O)(c1ccc(-c2ccccc2)cc1)N1CCCCC1	.	.	.	.	.	?
C#CCOC(=O)c1ccccc1C(=O)OCC#C	.	.	.	.	/	.
O=C(Nc1nnc(S(=O)(=O)Cc2ccc(F)cc2)s1)c1ccccc1F	.	.	/	.	/	.
COC(=O)c1cc2n(n1)CCN(Cc1ccc(F)cc1)C2=O	-106	.	.	.	/	.
Cc1ccc(Nc2nc(N)nc(CN3CCN(Cc4ccc5c(c4)OCO5)CC3)n2)cc1Cl	.	?	/	.	/	32µM
SMILES	HCMV inh	FMDV inh	Vaccinia Venus	Sm TGR inh	Vaccinia mCherry	HCV inhibitor
CCOC(=O)C1=C(COC(=O)C2CC(=O)N(c3ccccc3F)C2)NC(=O)NC1C (centres undefined)	.	.	.	.	.	.
COc1ccc(C(=O)c2cc([N+](=O)[O-])ccc2N2CCOCC2)cc1	-99.1	.	?	.	?	?
O=C(Nc1ccc2c(c1)[C@@H]1C[C@@H](CC(=O)N3CCOCC3)O[C@@H](CO)[C@@H]1O2)NC1CCCC1	.	.	.	/	.	/
CC1CCN(c2nc3ccc(C(=O)N4CCN(Cc5ccc6c(c5)OCO6)CC4)cc3s2)CC1	?	.	?	.	?	3.2µM
CCN(CC)c1ccc(-c2sc(Nc3ccccc3)n[n+]2-c2ccc(F)cc2)cc1	.	?	?	.	.	.
Cc1ccc2nc(NC(=O)C3CCN(S(=O)(=O)c4cccs4)CC3)sc2c1	-94	?	/	.	/	13µM
COc1ccc(C(=O)/C=C/c2cn(CC(O)CN3CCCCCC3)c3ccccc23)cc1OC (centres undefined)	-90.9	.	.	.	?	/
O=C(Nc1ccc(-c2ccccc2)cc1)c1ccccc1	.	.	/	.	/	.
CCc1ccc2oc(-c3cc(N)ccc3O)nc2c1	.	25.1µM	.	.	/	?
Nc1nc(Nc2ccccc2)sc1C(=O)c1ccccc1	-88	.	28µM	.	?	?
CCc1ccc(CCC(=O)Nc2ccc(C(=O)O)cc2)o1	+	.	/	?	/	.
CN1c2ccccc2C(C)(C)C12CC(c1ccc(S(=O)(=O)N3CCCCC3)cc1)=NO2 (centres undefined)	-70	.	.	.	.	.
Cc1cnc(C(=O)Nc2cccc3ncccc23)cn1	.	.	.	.	.	.
CCc1nc2ccccc2c(C(=O)OCC(=O)Nc2cccc(S(=O)(=O)NC3=NCCCCC3)c2)c1C	?	25.1µM	?	.	?	8.91µM
Cc1ccc(NC(=O)CSc2nc(-c3ccco3)nc3cc(=O)[nH]n23)cc1C	.	.	.	22.4µM	.	/
Cc1ccc(C(=O)Nc2ccccc2C(N)=O)o1	.	.	/	.	/	.
Cc1ccc(N2C(=O)CC(N(O)C3CC(=O)N(c4ccc(C)cc4)C3=O)C2=O)cc1 (centres undefined)	.	.	.	.	.	.
CC1(c2nnc(Cc3ccccc3)o2)CC(c2cccc([N+](=O)[O-])c2)=NO1 (centres undefined)	.	.	.	45µM	?	.
O=C(/C=C/c1cccnc1)c1ccccc1O	.	.	.	20µM	.	.
Cc1ccc(NC(=O)c2c(C)oc3ccc(O)c(CN4CCOCC4)c23)cc1	.	.	.	.	.	/
O=C(CN1C(=O)c2cccnc2Oc2ccc(Cl)cc21)NCCCc1ccccc1	.	.	/	.	/	11.2µM
COc1ccc(CN(C)CC(=O)Nc2ccc(SC(F)F)cc2)cc1OC	.	17.8µM	.	.	.	?
C=CCN(c1ccccc1)S(=O)(=O)c1cccc(C(=O)NCc2ccncc2)c1	.	.	.	.	?	?
Cc1cccc2c(-c3ccccc3)cc(=O)[nH]c12	.	.	.	.	?	.
CCOC(=O)N1CCN(C2CC(=O)N(c3ccccc3)C2=O)CC1 (centres undefined)	.	.	.	.	.	.
